Reference: the supplement of paper PMC11219838
Values without a mark were called inactive.

Columns and labels:
Conditions in all cases: 60 µM; 5 days; temperature: 20 °C
Meloidogyne hapla J2 = experiment: proportion of mobile M. hapla J2 relative to DMSO control (fraction of DMSO control); higher = more viable, less nematicidal, active = 0.7 or less
Outline: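 Two biological replicates were run and averaged, each on 96-well plates in which about 25 M. hapla J2 sat in distilled water per well. Compound was pinned in to give 60 µM final and 0.6% v/v DMSO, and the sealed plates were shaken at 200 rpm and 20 °C for 5 days before 2 µL 1 M NaOH was added. Mobility was scored microscopically and divided by the mean from the plate's DMSO-only wells, of which there were eight.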

[1] = tested on: Caenorhabditis elegans dauer (daf-2(e1370)); experiment: proportion of mobile C. elegans dauer larvae relative to DMSO control (fraction of DMSO control); higher = more viable, less nematicidal, active = 0.63 or less; extreme values may be limits of the assay
Outline: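 Compound was added by pinning to 60 µM final, giving 0.6% v/v DMSO, in 96-well plates containing about 20 C. elegans dauers per well in liquid NGM. These dauers came from synchronized larvae held on MYOB plates with E. coli OP50 for 48 h at 25 °C. Plates were sealed and shaken at 200 rpm at 20 °C for 5 days. Under a dissection microscope, the proportion of mobile worms was scored relative to DMSO wells, and two biological replicates were averaged.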

Ditylenchus dipsaci = experiment: proportion of mobile D. dipsaci (mixed stage) relative to DMSO control (fraction of DMSO control); higher = more viable, less nematicidal, active = 0.86 or less; extreme values may be limits of the assay
Outline: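 The worms, D. dipsaci raised on pea plants in Gamborg B-5 agar, were recovered through a filter funnel into water. Each well of a 96-well plate then held about 20 of them in distilled water plus pinned compound at 60 µM final (0.6% v/v DMSO), and the sealed plates were shaken at 200 rpm at 20 °C for 5 days. Following addition of 2 µL 1 M NaOH, mobile worms were counted by microscopy, and mobility was expressed against DMSO controls as the average of two biological replicates.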

Cc1ccc(NC(=O)CSc2nnc(-c3ccco3)o2)cc1Cl
proportion of mobile M. hapla J2 (Meloidogyne hapla J2): 0.96
proportion of mobile C. elegans dauer larvae [1]: 1
proportion of mobile D. dipsaci (Ditylenchus dipsaci): 0.5 (active)

Cc1ccc(SC(C)c2nc(-c3cccnc3)no2)cc1 (stereo unspecified)
proportion of mobile M. hapla J2 (Meloidogyne hapla J2): 0.874
proportion of mobile C. elegans dauer larvae [1]: 1
proportion of mobile D. dipsaci (Ditylenchus dipsaci): 1

Cc1ccc(-c2nnc(SCC(=O)Nc3ccc(Br)c(C)c3C)o2)cc1
proportion of mobile M. hapla J2 (Meloidogyne hapla J2): 1.03
proportion of mobile C. elegans dauer larvae [1]: 1
proportion of mobile D. dipsaci (Ditylenchus dipsaci): 1

O=C(CSc1nnc(-c2ccco2)o1)c1ccc(Br)cc1
proportion of mobile M. hapla J2 (Meloidogyne hapla J2): 0.997
proportion of mobile C. elegans dauer larvae [1]: 1
proportion of mobile D. dipsaci (Ditylenchus dipsaci): 1

O=C(CSc1nnc(-c2cccc(Br)c2)o1)NC1CCCCC1
proportion of mobile M. hapla J2 (Meloidogyne hapla J2): 0.778
proportion of mobile C. elegans dauer larvae [1]: 1
proportion of mobile D. dipsaci (Ditylenchus dipsaci): 1

COc1ccccc1NC(=O)c1ccccc1-c1nc(-c2ccccc2F)no1
proportion of mobile M. hapla J2 (Meloidogyne hapla J2): 1.02
proportion of mobile C. elegans dauer larvae [1]: 1
proportion of mobile D. dipsaci (Ditylenchus dipsaci): 1

c1ccc(COc2cccc(-c3nc(-c4ccccn4)no3)c2)cc1
proportion of mobile M. hapla J2 (Meloidogyne hapla J2): 1.03
proportion of mobile C. elegans dauer larvae [1]: 1
proportion of mobile D. dipsaci (Ditylenchus dipsaci): 1

Brc1cccc(-c2noc(-c3ccc4c(c3)OCO4)n2)c1
proportion of mobile M. hapla J2 (Meloidogyne hapla J2): 1.03
proportion of mobile C. elegans dauer larvae [1]: 1
proportion of mobile D. dipsaci (Ditylenchus dipsaci): 1

Cc1ccccc1-c1noc(-c2ccccc2C(=O)NCc2ccccc2)n1
proportion of mobile M. hapla J2 (Meloidogyne hapla J2): 0.874
proportion of mobile C. elegans dauer larvae [1]: 1
proportion of mobile D. dipsaci (Ditylenchus dipsaci): 1

Cc1ccc(OCc2nc(-c3ccncc3)no2)c(Br)c1
proportion of mobile M. hapla J2 (Meloidogyne hapla J2): 0.993
proportion of mobile C. elegans dauer larvae [1]: 1
proportion of mobile D. dipsaci (Ditylenchus dipsaci): 1

Cc1cccc(-c2nnc(SCC(=O)Nc3ccccc3C(C)C)o2)c1
proportion of mobile M. hapla J2 (Meloidogyne hapla J2): 0.892
proportion of mobile C. elegans dauer larvae [1]: 1
proportion of mobile D. dipsaci (Ditylenchus dipsaci): 1

c1ccc(-c2noc(CSc3nc4ccccc4[nH]3)n2)cc1
proportion of mobile M. hapla J2 (Meloidogyne hapla J2): 1.05
proportion of mobile C. elegans dauer larvae [1]: 1
proportion of mobile D. dipsaci (Ditylenchus dipsaci): 1

Cc1ccc(-c2nc(-c3cccc(C(F)(F)F)c3)no2)cc1
proportion of mobile M. hapla J2 (Meloidogyne hapla J2): 1.04
proportion of mobile C. elegans dauer larvae [1]: 1
proportion of mobile D. dipsaci (Ditylenchus dipsaci): 1

CN(C)C(=O)c1ccccc1-c1nc(-c2ccccc2Cl)no1
proportion of mobile M. hapla J2 (Meloidogyne hapla J2): 0.882
proportion of mobile C. elegans dauer larvae [1]: 1
proportion of mobile D. dipsaci (Ditylenchus dipsaci): 1

O=C(CSc1nnc(-c2ccccc2)o1)Nc1cccc(Cl)c1
proportion of mobile M. hapla J2 (Meloidogyne hapla J2): 1
proportion of mobile C. elegans dauer larvae [1]: 1
proportion of mobile D. dipsaci (Ditylenchus dipsaci): 1

Cc1ccccc1CSc1nnc(-c2ccccc2)o1
proportion of mobile M. hapla J2 (Meloidogyne hapla J2): 1.02
proportion of mobile C. elegans dauer larvae [1]: 1
proportion of mobile D. dipsaci (Ditylenchus dipsaci): 1

O=C(CSc1nnc(-c2ccccc2Cl)o1)c1ccc2c(c1)CCCC2
proportion of mobile M. hapla J2 (Meloidogyne hapla J2): 0.914
proportion of mobile C. elegans dauer larvae [1]: 1
proportion of mobile D. dipsaci (Ditylenchus dipsaci): 1

Cc1cc(OCc2nc(-c3ccncc3)no2)c(C)c(C)c1Br
proportion of mobile M. hapla J2 (Meloidogyne hapla J2): 1.06
proportion of mobile C. elegans dauer larvae [1]: 1
proportion of mobile D. dipsaci (Ditylenchus dipsaci): 1

Cc1cccc(-c2nnc(SCC(=O)Nc3ccc(Br)c(C)c3C)o2)c1
proportion of mobile M. hapla J2 (Meloidogyne hapla J2): 1
proportion of mobile C. elegans dauer larvae [1]: 1
proportion of mobile D. dipsaci (Ditylenchus dipsaci): 1

O=C(c1ccccc1-c1nc(-c2ccccc2Cl)no1)N1CCCCC1
proportion of mobile M. hapla J2 (Meloidogyne hapla J2): 0.932
proportion of mobile C. elegans dauer larvae [1]: 1
proportion of mobile D. dipsaci (Ditylenchus dipsaci): 1

CCOc1cc(-c2noc(-c3ccncc3)n2)ccc1OC
proportion of mobile M. hapla J2 (Meloidogyne hapla J2): 0.745
proportion of mobile C. elegans dauer larvae [1]: 1
proportion of mobile D. dipsaci (Ditylenchus dipsaci): 1

Clc1ccc(-c2nc(-c3ccc4c(c3)OCO4)no2)cc1
proportion of mobile M. hapla J2 (Meloidogyne hapla J2): 1.03
proportion of mobile C. elegans dauer larvae [1]: 1
proportion of mobile D. dipsaci (Ditylenchus dipsaci): 1

CCOc1nc(C)ccc1-c1noc(-c2cccc(C)c2)n1
proportion of mobile M. hapla J2 (Meloidogyne hapla J2): 0.847
proportion of mobile C. elegans dauer larvae [1]: 1
proportion of mobile D. dipsaci (Ditylenchus dipsaci): 1

Brc1cccc(-c2nc(-c3ccncc3)no2)c1
proportion of mobile M. hapla J2 (Meloidogyne hapla J2): 0.991
proportion of mobile C. elegans dauer larvae [1]: 1
proportion of mobile D. dipsaci (Ditylenchus dipsaci): 1

CCOc1nc(C)ccc1-c1noc(-c2ccccc2F)n1
proportion of mobile M. hapla J2 (Meloidogyne hapla J2): 0.851
proportion of mobile C. elegans dauer larvae [1]: 1
proportion of mobile D. dipsaci (Ditylenchus dipsaci): 1

CCOc1ccccc1-c1nc(-c2ccc(Br)cc2)no1
proportion of mobile M. hapla J2 (Meloidogyne hapla J2): 0.916
proportion of mobile C. elegans dauer larvae [1]: 1
proportion of mobile D. dipsaci (Ditylenchus dipsaci): 1

COc1ccccc1OCc1nc(-c2ccc(Br)cc2)no1
proportion of mobile M. hapla J2 (Meloidogyne hapla J2): 1.04
proportion of mobile C. elegans dauer larvae [1]: 1
proportion of mobile D. dipsaci (Ditylenchus dipsaci): 1

CCOc1cc(-c2nc(-c3ccccc3OC)no2)cc(OCC)c1OCC
proportion of mobile M. hapla J2 (Meloidogyne hapla J2): 0.978
proportion of mobile C. elegans dauer larvae [1]: 1
proportion of mobile D. dipsaci (Ditylenchus dipsaci): 1

COc1ccc(Cl)cc1-c1nc(-c2ccccc2C)no1
proportion of mobile M. hapla J2 (Meloidogyne hapla J2): 0.852
proportion of mobile C. elegans dauer larvae [1]: 1
proportion of mobile D. dipsaci (Ditylenchus dipsaci): 1

Cc1ccccc1-c1nc(-c2ccc3c(c2)OCO3)no1
proportion of mobile M. hapla J2 (Meloidogyne hapla J2): 0.848
proportion of mobile C. elegans dauer larvae [1]: 1
proportion of mobile D. dipsaci (Ditylenchus dipsaci): 0.933

CCn1c(SCc2nnc(-c3ccccc3)o2)nnc1-c1ccco1
proportion of mobile M. hapla J2 (Meloidogyne hapla J2): 0.948
proportion of mobile C. elegans dauer larvae [1]: 1
proportion of mobile D. dipsaci (Ditylenchus dipsaci): 1

Cc1ccc(-c2nc(-c3ccc(Br)cc3)no2)cc1
proportion of mobile M. hapla J2 (Meloidogyne hapla J2): 0.916
proportion of mobile C. elegans dauer larvae [1]: 1
proportion of mobile D. dipsaci (Ditylenchus dipsaci): 1

O=C(CSc1nnc(-c2cccc(Br)c2)o1)Nc1ccccn1
proportion of mobile M. hapla J2 (Meloidogyne hapla J2): 0.951
proportion of mobile C. elegans dauer larvae [1]: 1
proportion of mobile D. dipsaci (Ditylenchus dipsaci): 1

Brc1ccc(-c2nc(-c3ccncc3)no2)cc1
proportion of mobile M. hapla J2 (Meloidogyne hapla J2): 0.953
proportion of mobile C. elegans dauer larvae [1]: 0.767
proportion of mobile D. dipsaci (Ditylenchus dipsaci): 1

Cc1ccc(-c2nc(-c3ccccn3)no2)cc1C
proportion of mobile M. hapla J2 (Meloidogyne hapla J2): 1.03
proportion of mobile C. elegans dauer larvae [1]: 1
proportion of mobile D. dipsaci (Ditylenchus dipsaci): 1

Cc1ccc(-c2nc(-c3ccncc3)no2)c(Cl)c1
proportion of mobile M. hapla J2 (Meloidogyne hapla J2): 0.979
proportion of mobile C. elegans dauer larvae [1]: 1
proportion of mobile D. dipsaci (Ditylenchus dipsaci): 1

CCOc1ccccc1-c1nnc(SCc2ccc(C(=O)OC)o2)o1
proportion of mobile M. hapla J2 (Meloidogyne hapla J2): 0.904
proportion of mobile C. elegans dauer larvae [1]: 1
proportion of mobile D. dipsaci (Ditylenchus dipsaci): 1

COc1ccc(Cl)cc1NC(=O)CSc1nnc(-c2ccc(C)cc2)o1
proportion of mobile M. hapla J2 (Meloidogyne hapla J2): 0.982
proportion of mobile C. elegans dauer larvae [1]: 1
proportion of mobile D. dipsaci (Ditylenchus dipsaci): 1

Cc1ccc(-c2nnc(SCC(=O)Nc3ccc(F)cc3)o2)cc1
proportion of mobile M. hapla J2 (Meloidogyne hapla J2): 1.04
proportion of mobile C. elegans dauer larvae [1]: 1
proportion of mobile D. dipsaci (Ditylenchus dipsaci): 1

CCSc1nnc(-c2ccc(Cl)cc2)o1
proportion of mobile M. hapla J2 (Meloidogyne hapla J2): 0 (active)
proportion of mobile C. elegans dauer larvae [1]: 0 (active)
proportion of mobile D. dipsaci (Ditylenchus dipsaci): 0 (active)

COc1ccc(C(=O)Nc2ccc(-c3nnc(SCc4ccccc4)o3)cc2)cc1
proportion of mobile M. hapla J2 (Meloidogyne hapla J2): 1.07
proportion of mobile C. elegans dauer larvae [1]: 1
proportion of mobile D. dipsaci (Ditylenchus dipsaci): 1

COC(=O)c1ccc(CSc2nnc(-c3ccc(OC)cc3)o2)cc1
proportion of mobile M. hapla J2 (Meloidogyne hapla J2): 1.02
proportion of mobile C. elegans dauer larvae [1]: 1
proportion of mobile D. dipsaci (Ditylenchus dipsaci): 1

COc1ccc(NC(=O)CSc2nnc(-c3ccccc3)o2)cc1
proportion of mobile M. hapla J2 (Meloidogyne hapla J2): 0.907
proportion of mobile C. elegans dauer larvae [1]: 1
proportion of mobile D. dipsaci (Ditylenchus dipsaci): 1

Cc1ccccc1OCc1nc(-c2ccc(F)cc2)no1
proportion of mobile M. hapla J2 (Meloidogyne hapla J2): 0.909
proportion of mobile C. elegans dauer larvae [1]: 1
proportion of mobile D. dipsaci (Ditylenchus dipsaci): 1

Cc1ccc(-c2noc(-c3ccccc3C)n2)cc1
proportion of mobile M. hapla J2 (Meloidogyne hapla J2): 1.04
proportion of mobile C. elegans dauer larvae [1]: 0.562 (active)
proportion of mobile D. dipsaci (Ditylenchus dipsaci): 1

COc1ccc(-c2noc(COc3ccc(C(C)(C)C)cc3Br)n2)cc1
proportion of mobile M. hapla J2 (Meloidogyne hapla J2): 0.82
proportion of mobile C. elegans dauer larvae [1]: 1
proportion of mobile D. dipsaci (Ditylenchus dipsaci): 1

Brc1ccc(-c2nc(-c3ccc4c(c3)OCO4)no2)cc1
proportion of mobile M. hapla J2 (Meloidogyne hapla J2): 1.03
proportion of mobile C. elegans dauer larvae [1]: 1
proportion of mobile D. dipsaci (Ditylenchus dipsaci): 1
